A short description of test [1]: probe aShh binding to arrayed compounds – biochemical, biotinylated probe, 635/667 nm fluorescence, primary screen (AID 1114).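 Also: probe is biotin-labelled aShh protein from a stem cell growth factor screen; measures binding of labelled protein to compounds printed on the slide; score merges feature fluorescence at 667 nm with signal-to-noise.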 The following applies: small-molecule microarray, higher = more signal.
Test [2] can be described thus: probe aNog binding to arrayed compounds – biochemical, biotinylated probe, 635/667 nm fluorescence, primary screen (AID 1115).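 Also: probe is biotinylated aNog protein used at 0.15 µg/mL for 1 h at 4 C; z-score combines 667 nm fluorescence of each spot with its signal to noise.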 The note with it: small-molecule microarray, higher = more signal.
The target of test [3] is Torsin-1A-interacting protein 1 (Homo sapiens) (UniProt Q5JTV8). In words: compound microarray binding of lysate hLAP1 – cell lysate, small-molecule microarray, COS7 lysate, 635/667 nm fluorescence, primary screen (AID 1116). The note with it: 635 nm fluorescence, higher = more signal.
The next test concerns the target Albumin (Bos taurus) (UniProt P02769). In words: compounds binding labelled BSA control protein – biochemical, small-molecule microarray, Alexa647 label, 635/667 nm fluorescence, artefact control for SMM control protein annotation, profiling panel (AID 1118).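 Also: score merges 667 nm emission intensity and signal-to-noise per printed compound spot.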 The following applies: BSA-A647 binding, fluorescence 635 nm, higher = more signal.
Test [4] can be described thus: probe aXIP binding to arrayed compounds – biochemical, NeuroSMM set, 635/667 nm fluorescence, primary screen (AID 1119).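 Also: probe is the protein aXip251-270 applied at 1 µg/mL to compound-printed slides; binding of probe to printed compounds measured as 667 nm fluorescence plus signal to noise.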 The following applies: small-molecule microarray, higher = more signal, called active from +8 up or from −8 down.
The nature of test [5]: probe aNOTCH3 binding on compound microarray – biochemical, small-molecule microarray, 635/667 nm fluorescence, primary screen (AID 1120).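 Also: probe is a biotin-tagged antibody raised against NOTCH3 rather than NOTCH3 protein; score merges spot fluorescence near 667 nm with spot signal to noise.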 The following applies: higher = more signal.
A short description of test [6]: probe aNOTCH2 binding on compound microarray – biochemical, small-molecule microarray, 635/667 nm fluorescence, primary screen (AID 1121).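 Also: score merges feature fluorescence read at 667 nm with its signal to noise.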 The note with it: higher = more signal.
Test [7] has as its target Carbonic anhydrase 2 (Homo sapiens) (UniProt P00918). Nature of the test: compounds binding carbonic anhydrase 2 – biochemical, small-molecule microarray, Alexa647-labelled CAII, profiling panel (AID 1122). The following applies: CAII-A647 binding fluorescence, higher = more signal.
A short description of test [8]: COS7 lysate on small-molecule microarray, probe aHis, 635 nm (AID 1123).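 Also: z-score combines 667nm fluorescence intensity with signal-to-noise per printed compound spot.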 The following applies: COS7 cell lysate, fluorescence, higher = more signal.
Test [9] in a line: probe aLAP1 signal on lysate-treated microarray – cell lysate, small-molecule microarray, COS7 lysate, primary screen (AID 1124).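 Also: lysate comes from COS7 cells expressing LAP1 and is applied at 0.3 µg/mL; score merges spot fluorescence near 667 nm with signal-to-noise over triplicate slides.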 The note with it: probe aLAP1, fluorescence, higher = more signal.
The test system of another test is Sam68 (KHDRBS1). Nature of the test: compounds binding KHDRBS1 protein – biochemical, small-molecule microarray, 635 nm fluorescence, primary screen (AID 1125).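 Also: score merges 667 nm channel intensity with signal to noise over triplicate slides.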 The following applies: higher = more signal.
Test [10] deals with Chordin-like protein 2 (CHRDL2). Nature of the test: compounds binding chordin-like 2 – biochemical, small-molecule microarray, 635 nm fluorescence, primary screen (AID 1126).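 Also: printed compound slides probed with Chrdl2 protein at 4 µg/mL for 1 h at 4 C; score merges 667 nm emission intensity with signal to noise over three replicate slides.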 The note with it: fluorescence 635 nm, higher = more signal.
Test [11] has as its target Concanavalin-A (Canavalia ensiformis) (UniProt P02866). In words: compounds binding concanavalin A lectin – biochemical, small-molecule microarray, Alexa647 label, 635 nm, artefact control for SMM control protein annotation, primary screen (AID 1127).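 Also: z combines 667 nm emission intensity with signal-to-noise across three replicate slides.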 The following applies: ConA-A647 binding fluorescence, higher = more signal.
A short description of test [12]: compounds binding Alexa647 anti-His antibody – biochemical, small-molecule microarray, 635 nm fluorescence, artefact control for SMM control protein annotation, primary screen (AID 1128).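 Also: score merges feature fluorescence with signal-to-noise for each printed compound spot.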 The following applies: higher = more signal.
Test [13] deals with Human papillomavirus type 1a E7 protein (residues 1-88). Nature of the test: HPV1a E7 small-molecule binders, primary screen, biochemical, small-molecule microarray, residues 1-88, 635 nm (AID 1129). The note with it: small-molecule microarray binding, fluorescence 635 nm; higher = more signal.
Test [14] has as its target Focal adhesion kinase 1 (Homo sapiens) (UniProt Q05397). Nature of the test: PTK2 protein binding on printed compound slides – biochemical, small-molecule microarray, 635/667 nm fluorescence, BSA, DTT, primary screen (AID 1130).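 Also: composite of spot emission at 667 nm and signal to noise over triplicate slides.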 The following applies: 635 nm fluorescence, higher = more signal.
For test [15], the system named is Fibrinogen (Alexa647-labelled). Nature of the test: Alexa647-fibrinogen binding to printed small molecules – biochemical, small-molecule microarray, 635/667 nm fluorescence, artefact control for SMM control-protein annotation, profiling panel (AID 1131).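 Also: z-score merges 667 nm fluorescence with per-spot signal-to-noise over triplicate slides.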 The following applies: fibrinogen-A647 binding fluorescence, higher = more signal.
Test [16] deals with Follistatin (Homo sapiens) (UniProt P19883). Nature of the test: FST protein binding to printed compounds – biochemical, small-molecule microarray, 635/667 nm fluorescence, primary screen (AID 1132). The note with it: 635 nm fluorescence, higher = more signal.
Test [17] addresses Fibroblast growth factor 2 (Homo sapiens) (UniProt P09038). In words: basic fibroblast growth factor binding to printed compounds – biochemical, small-molecule microarray, 635/667 nm fluorescence, primary screen (AID 1133). The following applies: FGF2, fluorescence 635/667, higher = more signal.
Test [18] in a line: JC-1 mitochondrial potential readout, lung cancer cells – cell-based, A549, JC-1 fluorescence, basal, 24 h, 100 nL, profiling panel (AID 1138).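 Also: A549 lung adenocarcinoma cells under basal conditions with no added stimulus; test concentration not given here.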 The following applies: higher = more signal.

Molecules are shown by their SMILES. Activity calls are given as the source filed them.

Chain of Follistatin (Homo sapiens) (P19883 whole entry, looked up): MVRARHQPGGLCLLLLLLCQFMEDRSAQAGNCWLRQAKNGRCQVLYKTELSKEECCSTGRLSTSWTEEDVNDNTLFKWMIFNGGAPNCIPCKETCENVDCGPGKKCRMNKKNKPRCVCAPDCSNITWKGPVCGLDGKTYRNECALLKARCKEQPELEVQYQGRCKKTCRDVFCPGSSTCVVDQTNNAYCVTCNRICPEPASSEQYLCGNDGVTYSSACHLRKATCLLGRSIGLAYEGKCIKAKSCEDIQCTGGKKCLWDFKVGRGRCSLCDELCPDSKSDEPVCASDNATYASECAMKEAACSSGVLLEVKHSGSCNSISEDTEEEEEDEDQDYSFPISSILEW
Chain of Concanavalin-A (Canavalia ensiformis) (P02866 whole entry, looked up): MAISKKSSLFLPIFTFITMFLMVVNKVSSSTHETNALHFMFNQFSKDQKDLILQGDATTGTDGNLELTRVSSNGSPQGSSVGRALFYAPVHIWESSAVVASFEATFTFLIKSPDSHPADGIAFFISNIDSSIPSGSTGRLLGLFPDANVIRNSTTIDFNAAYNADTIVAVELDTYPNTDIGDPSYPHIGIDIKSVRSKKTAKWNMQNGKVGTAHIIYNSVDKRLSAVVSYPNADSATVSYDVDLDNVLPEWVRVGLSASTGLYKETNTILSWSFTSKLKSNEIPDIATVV
Chain of Fibroblast growth factor 2 (Homo sapiens) (P09038 whole entry, looked up): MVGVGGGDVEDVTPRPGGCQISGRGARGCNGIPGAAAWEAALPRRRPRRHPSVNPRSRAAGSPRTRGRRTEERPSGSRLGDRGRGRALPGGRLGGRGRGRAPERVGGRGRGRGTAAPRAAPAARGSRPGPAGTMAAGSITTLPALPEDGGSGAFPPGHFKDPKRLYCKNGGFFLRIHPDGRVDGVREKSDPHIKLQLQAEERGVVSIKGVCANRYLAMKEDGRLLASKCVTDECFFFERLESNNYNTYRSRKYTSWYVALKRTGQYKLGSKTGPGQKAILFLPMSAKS
Chain of Focal adhesion kinase 1 (Homo sapiens) (Q05397 whole entry, looked up): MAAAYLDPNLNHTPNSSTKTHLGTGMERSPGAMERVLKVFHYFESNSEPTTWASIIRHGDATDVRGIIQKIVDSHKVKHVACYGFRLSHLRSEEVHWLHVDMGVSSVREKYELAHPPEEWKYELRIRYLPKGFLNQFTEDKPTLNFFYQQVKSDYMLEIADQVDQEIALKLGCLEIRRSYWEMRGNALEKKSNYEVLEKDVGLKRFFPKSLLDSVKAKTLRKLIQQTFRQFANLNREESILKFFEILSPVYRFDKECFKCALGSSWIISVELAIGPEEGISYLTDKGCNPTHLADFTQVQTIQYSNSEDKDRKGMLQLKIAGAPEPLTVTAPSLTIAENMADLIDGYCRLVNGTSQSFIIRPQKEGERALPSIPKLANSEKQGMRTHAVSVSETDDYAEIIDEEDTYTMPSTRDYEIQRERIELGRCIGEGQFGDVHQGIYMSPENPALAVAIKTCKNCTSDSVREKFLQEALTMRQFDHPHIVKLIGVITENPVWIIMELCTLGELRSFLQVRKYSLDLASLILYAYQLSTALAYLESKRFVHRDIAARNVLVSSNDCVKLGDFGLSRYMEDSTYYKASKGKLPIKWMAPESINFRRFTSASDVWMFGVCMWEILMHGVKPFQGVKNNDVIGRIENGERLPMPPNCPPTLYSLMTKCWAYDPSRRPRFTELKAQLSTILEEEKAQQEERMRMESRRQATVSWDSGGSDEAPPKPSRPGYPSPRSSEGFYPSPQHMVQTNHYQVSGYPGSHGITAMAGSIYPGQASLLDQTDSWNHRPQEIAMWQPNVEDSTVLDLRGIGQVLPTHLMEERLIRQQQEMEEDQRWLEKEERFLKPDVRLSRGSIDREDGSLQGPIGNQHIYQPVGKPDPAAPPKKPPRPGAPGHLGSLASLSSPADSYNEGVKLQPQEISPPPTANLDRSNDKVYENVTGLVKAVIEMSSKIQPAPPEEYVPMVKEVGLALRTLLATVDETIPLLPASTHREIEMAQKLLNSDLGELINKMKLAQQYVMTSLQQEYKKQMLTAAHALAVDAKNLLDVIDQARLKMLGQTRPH
Chain of Torsin-1A-interacting protein 1 (Homo sapiens) (Q5JTV8 whole entry, looked up): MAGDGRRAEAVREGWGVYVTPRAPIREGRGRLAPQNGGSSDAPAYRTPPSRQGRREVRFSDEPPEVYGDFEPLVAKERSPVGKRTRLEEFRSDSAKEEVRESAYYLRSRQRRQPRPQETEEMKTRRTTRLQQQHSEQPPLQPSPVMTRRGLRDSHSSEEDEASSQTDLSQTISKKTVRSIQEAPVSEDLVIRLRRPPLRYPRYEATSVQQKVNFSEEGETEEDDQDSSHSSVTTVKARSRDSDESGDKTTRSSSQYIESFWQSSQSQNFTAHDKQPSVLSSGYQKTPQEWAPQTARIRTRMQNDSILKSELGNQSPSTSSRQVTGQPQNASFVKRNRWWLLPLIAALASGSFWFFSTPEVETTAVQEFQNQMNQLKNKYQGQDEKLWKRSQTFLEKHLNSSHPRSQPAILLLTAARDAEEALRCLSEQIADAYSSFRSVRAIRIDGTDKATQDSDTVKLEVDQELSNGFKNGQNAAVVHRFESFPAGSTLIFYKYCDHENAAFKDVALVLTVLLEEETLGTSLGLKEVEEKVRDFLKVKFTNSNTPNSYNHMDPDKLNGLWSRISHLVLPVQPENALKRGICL
Chain of Albumin (Bos taurus) (P02769 whole entry, looked up): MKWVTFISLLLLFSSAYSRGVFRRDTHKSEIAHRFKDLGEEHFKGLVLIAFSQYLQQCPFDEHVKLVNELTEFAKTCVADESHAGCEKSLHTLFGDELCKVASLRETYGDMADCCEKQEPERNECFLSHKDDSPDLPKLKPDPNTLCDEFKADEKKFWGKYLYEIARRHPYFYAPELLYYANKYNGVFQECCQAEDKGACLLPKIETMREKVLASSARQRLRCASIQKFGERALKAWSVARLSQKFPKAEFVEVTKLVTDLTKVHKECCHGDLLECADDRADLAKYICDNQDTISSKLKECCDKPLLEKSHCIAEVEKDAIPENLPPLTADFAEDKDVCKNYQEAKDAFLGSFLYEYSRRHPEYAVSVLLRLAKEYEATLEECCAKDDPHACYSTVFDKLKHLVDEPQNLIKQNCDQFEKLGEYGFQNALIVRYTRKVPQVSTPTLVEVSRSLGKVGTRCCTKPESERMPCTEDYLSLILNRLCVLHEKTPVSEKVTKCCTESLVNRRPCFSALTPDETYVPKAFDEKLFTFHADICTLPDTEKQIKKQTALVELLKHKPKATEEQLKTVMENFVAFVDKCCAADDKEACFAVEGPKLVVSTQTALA

Consider `C#CCN1C(C(=O)OCC)OC[C@H]1c1ccccc1` (stereo not given in full), for which the composite z-score was -0.167 in test [1]; -0.21 in [2]; 1.49 in test [3]; -0.0202 with Albumin (Bos taurus); -0.128 in [5]; -0.0861 in [6]. In addition, the composite z-score is -0.0406 in test [7]; 4.71 in [8]; 0.847 in test [9]; 0.487 with Sam68 (KHDRBS1); 0.602 in test [10]; 0.303 in test [11]. In addition, the composite z-score was 0.264 in test [12]; -0.334 in test [13]; 5.01 in test [14]; 0.559 in test [15]; 0.552 in test [16]; 0.469 in test [17]. The composite Z-score in [4] was 0.369 (inactive). In test [18], the z-score came to 0.833.
Take `COCCOC(=O)N1C(=O)[C@@]2(c3cc(C#CCNC(N)=O)ccc31)[C@H](c1ccccc1OCCO)N1[C@H](c3ccccc3)[C@H](c3ccccc3)OC(=O)[C@H]1[C@@H]2C(=O)Nc1nc2ccccc2s1`: the composite z-score in test [1] was 0.284; in [2], 0.561; in test [3], 0.745; with Albumin (Bos taurus) it was 0.598; in [5] it was -0.0391; in test [6], -0.0817. In addition, the composite z-score amounted to 0.439 in test [7]; 0.862 in test [8]; 0.292 in test [9]; 1.12 in the test with Sam68 (KHDRBS1); 0.0611 in test [10]; 1.03 in [11]. The composite z-score in [12] amounted to 0.3; in [13], 0.965; in test [14], 0.374; in test [15], 0.283; in [16], 1.17; in test [17] it was 0.271. In test [4], the composite Z-score was 0.564 (inactive). The molecule also showed a z-score in [18] of -2.07.
In the case of `O=c1n(-c2ccccc2)c(=O)n2n1CC(COc1ccccc1)=C1[C@@H](CCc3ccccc3)OB(O)C[C@@H]12`, the composite z-score in test [1] was 0.277; in test [2], -0.118; in test [3], 0.684; in the test with Albumin (Bos taurus), 0.488; in [5] it was 0.0596; in test [6] it was -0.063. The composite z-score in test [7] is 0.0107; in [8], 0.516; in test [9], 0.362; in the test with Sam68 (KHDRBS1), 1.3; in test [10] it was 0.0848; in [11], 0.515. Moreover, the composite z-score in test [12] amounted to 1.01; in [13] it was 1.04; in test [14], 0.12; in test [15], 0.501; in [16], 0.763; in test [17], 0.853. The composite Z-score in [4] was 0.237 (inactive). In [18], the z-score turned out to be 1.25.
`C[C@@H](OCc1ccccc1)C1NC(=O)[C@@]23C(=O)N[C@@H](Cc4ccccc4)C2[C@H](C)[C@@]2(C)O[C@H]2C3/C=C/C/C=C\CNC(=O)[C@@H]2CCCN2C1=O` (stereo not given in full): the composite z-score was -0.138 in test [1]; -0.247 in test [2]; -0.417 in test [3]; -0.149 with Albumin (Bos taurus); -0.0921 in test [5]; -0.147 in test [6]. Also, the composite z-score in test [7] is 0.619; in test [8], -0.357; in [9] it was -0.296; with Sam68 (KHDRBS1), -0.898; in test [10], 0.377; in [11], -0.896. Further, the composite z-score in [12] was -0.0278; in test [13], -0.443; in test [14], -0.709; in test [15] it was -0.632; in [16], 0.0944; in test [17], 0.166. In addition, in [4], the composite Z-score was -0.216 (inactive). The molecule also came in with a z-score in [18] of 2.49.
Turning to `COCCCNC(=O)[C@@]1(CCS(=O)(=O)c2ccccc2)N=C(c2ccc(OCCCO)cc2)O[C@H]1c1ccccc1CN=[N+]=[N-]`, the composite z-score in test [1] worked out at 0.81; in [2] it was 0.64; in [3], 0.732; in the test with Albumin (Bos taurus) it was 0.91; in [5], 0.448; in test [6], 0.0763. Also, the composite z-score in test [7] was 0.528; in [8] it was 2.3; in [9], 0.561; in the test with Sam68 (KHDRBS1), 1.22; in test [10] it was -0.308; in test [11] it was 1.12. Also, the composite z-score in test [12] is 2.56; in test [13] it was 1.21; in test [14], 1.17; in test [15], 0.989; in [16], 1.4; in [17], 1.53. Further, in test [4], the composite Z-score was 0.582 (inactive). For the same molecule, the z-score in test [18] was 0.579.
With `C#CCOc1ccc(C[C@H]2C(=O)O[C@H](Cc3ccccc3)[C@H](/C=C/C3CC3)N2CC#C)cc1`, the composite z-score in [1] was -0.153; in [2] it was -0.433; in [3], 0.204; with Albumin (Bos taurus), -0.0855; in test [5] it was -0.165; in test [6], -0.172. Further, the composite z-score in [7] is 0.643; in test [8], -0.104; in test [9], 0.0683; in the test with Sam68 (KHDRBS1), -0.0391; in test [10], 0.445; in test [11], -0.224. For the same molecule, the composite z-score in [12] was -0.146; in test [13], 0.128; in test [14], 0.386; in test [15], 0.273; in test [16] it was -0.322; in [17], -0.349. Also, in test [4], the composite Z-score is 0.319 (inactive). This molecule also returned a z-score in test [18] of 4.32.
Regarding `C=C1C=C(Br)C2(OCCCO2)[C@H]2OC12` (stereo not given in full), the composite z-score in test [1] was 0.0684; in test [2], -0.491; in test [3] it was -0.0068; with Albumin (Bos taurus), -0.888; in test [5], 0.0642; in [6], -0.148. The composite z-score was -0.128 in test [7]; -0.529 in test [8]; -0.0289 in test [9]; -0.404 in the test with Sam68 (KHDRBS1); 0.646 in [10]; -0.71 in test [11]. In addition, the composite z-score is -1.16 in test [12]; -0.315 in test [13]; 0.0354 in test [14]; -1.01 in test [15]; 0.442 in test [16]; 0.245 in test [17]. In addition, the composite Z-score in test [4] is 2.51 (inactive). In [18], the z-score is 0.939.
Consider `C=C(/C(=C/C[C@H](OC(=O)c1ccncc1)c1cccc(OCCO)c1)c1cc(C(=O)OC)ccc1OC)C(C)C`, for which the composite z-score in test [1] is -0.0035; in [2], 0.0866; in test [3], -0.142; in the test with Albumin (Bos taurus), -0.768; in test [5], -0.16; in test [6] it was -0.12. In addition, the composite z-score in test [7] is 0.47; in test [8], 0.239; in test [9], 0.11; in the test on Sam68 (KHDRBS1) it was 1.12; in test [10], -1.23; in test [11], 0.505. The composite z-score was -0.538 in test [12]; 0.101 in test [13]; 0.72 in test [14]; -0.188 in test [15]; -0.0075 in test [16]; 0.266 in test [17]. In addition, the composite Z-score in [4] is 0.415 (inactive). Further, in test [18], the z-score came to 2.
In the case of `CC(C)N1CC=CC23O[C@@H]4/C=C\CCCOC(=O)C4[C@H]2C(=O)N(CCCO)[C@@H]3C1=O` (stereo not given in full), the composite z-score in test [1] is -0.0959; in [2], 0.0824; in [3], -0.0239; with Albumin (Bos taurus) it was -1.17; in test [5] it was -0.249; in test [6], -0.125. In addition, the composite z-score is 0.962 in test [7]; -0.0009 in [8]; -0.745 in test [9]; -0.594 in the test on Sam68 (KHDRBS1); -1.72 in [10]; -0.564 in [11]. Also, the composite z-score in [12] was -0.936; in test [13] it was -1.26; in [14] it was -0.134; in test [15], -1.72; in test [16] it was -0.995; in test [17] it was -1.23. For the same molecule, in [4], the composite Z-score is 1.73 (inactive). Moreover, the z-score in [18] is 1.25.

The record behind these values is PubChem BioAssay.
